In all, about 2,400 compounds went through this assay and about 750 (31%) were called active.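 How the source made its calls: active means mean activation across replicates above the hit cutoff set in the earlier primary screen (cut at about 8% in these data); inactive means the rest.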 Not all results are given here.
Biological target: Melanocortin receptor 4 (Homo sapiens) (UniProt P32245)
Assay: MC4R beta-arrestin agonists, retest, confirmation, cell-based, luminescence, U2OS (AID 602192)
Conditions: U2OS MC4R beta-arrestin recruitment, at 8.9 µM, stronger effect = higher value, scaled DMSO 0%, Melanotan II 100%

Chain of Melanocortin receptor 4 (Homo sapiens) (P32245 whole entry, looked up): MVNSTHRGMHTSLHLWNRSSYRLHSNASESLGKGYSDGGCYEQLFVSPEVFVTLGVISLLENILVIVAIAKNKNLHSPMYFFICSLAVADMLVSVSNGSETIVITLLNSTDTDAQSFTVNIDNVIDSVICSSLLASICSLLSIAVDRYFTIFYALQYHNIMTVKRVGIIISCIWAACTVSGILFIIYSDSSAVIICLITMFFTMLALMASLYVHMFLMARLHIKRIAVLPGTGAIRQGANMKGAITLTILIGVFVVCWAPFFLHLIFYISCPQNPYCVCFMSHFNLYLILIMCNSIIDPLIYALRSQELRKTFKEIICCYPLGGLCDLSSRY

activation, inactive:
O=C(/C=C/c1c(Cl)cccc1Cl)NCc1ccccc1 -0.28%
COc1cc(/C=C(\C#N)C(=O)Nc2ccc3ccccc3c2)c([N+](=O)[O-])cc1OC 5.51%
O=C(Nc1sc2c(c1-c1nc3ccccc3[nH]1)CCCC2)C1CC1 6.22%
COc1cccc(NC(=S)NC(=O)c2c(Cl)c(C)nn2C)c1 0.75%
CSc1ccc(S(=O)(=O)NCc2ccc(Cl)cc2)cc1 1.19%
Cc1ccc(Nc2nnc(SCC(=O)c3cc4ccccc4o3)s2)cc1C 1.84%
O=C(Cn1cnc2c(nnn2-c2ccccc2)c1=O)N1CCC(Cc2ccccc2)CC1 5%
C=CCn1c(SCC(=O)c2ccc(Br)cc2)nnc1C(C)NC(=O)Cc1ccc(OC)cc1 (stereo unspecified) 3.84%
O=C(CCCCCN1C(=O)c2cccc3cccc(c23)C1=O)NCc1ccco1 6.44%
N#CC(=C1SC=CS1)c1nc(-c2ccccc2)cs1 -2.79%
CCN(CC)c1ccc(C(=O)N/N=C/c2ccc(N3CCOCC3)cc2)cc1 3.23%
COc1ccc(Nc2oc(-c3ccccc3Cl)nc2C#N)cc1 6.82%
CCc1ccc(Nc2ncc3c(n2)CC(c2ccco2)CC3=O)cc1 (stereo unspecified) 0.77%
CCCCN1CC(C)(C)[C@H](CC(=O)Nc2ccc(Br)cc2)C1=O 1.84%
Cc1ccc(C(=O)Nc2ccc(NC(=O)c3cccs3)cc2)c(C)c1 2.47%
CCN1CCC2(CC1)N=C(c1ccc(F)cc1)C(=S)N2C(=O)c1ccc(C)cc1 6.69%
Cc1ccc(S(=O)(=O)NCCC(=O)Nc2ccc(C)c(Cl)c2)cc1C 3.25%
Cc1cc(/C=C(/C#N)C(=O)Nc2ccc(Cl)cc2)c(C)n1-c1cccnc1 0.76%
Clc1ccccc1Nc1nc(NCc2cccs2)nc2ccsc12 2.53%
Clc1ccc(Nc2ncnc3c2nnn3Cc2ccccc2)cc1 -0.43%
CCOc1ccc(/C=C/C(=O)OCC(=O)c2ccccc2OC)cc1OC 4.4%
CC(=O)Nc1ccc(NC(=O)c2sc3nc4c(c(-c5ccc(C)cc5)c3c2N)CCC4)cc1 5.71%
CCOC(=O)c1[nH]c2c(c1-c1ccccc1)C(=O)CC(c1ccc(Cl)cc1)C2 (stereo unspecified) 2.82%
N#CCC(=O)N/N=C/c1cn(Cc2ccc3ccccc3c2)c2ccccc12 2.4%
CCC(=O)c1cc2c(cc1NC(=O)c1cccs1)OCCO2 6.01%

activation, active:
CN(C)CCNC(=O)c1cccc(-c2cnc3c(NC=O)cc(-c4cccc(C(F)(F)F)c4)cn23)c1 20.8%
O=C(CCCN1C(=O)/C(=C/c2cccs2)SC1=S)Nc1ccc(O)cc1 11.8%
CC(=O)Nc1ccc(-c2csc(NC(=O)Nc3ccccc3)n2)cc1 26.9%
S=C(NCCCc1cnc[nH]1)NCCCN(Cc1ccc(Cl)c(Cl)c1)c1ccc(Br)cn1 12.9%
Cc1ccc(CCC(=O)Nc2ncc(Cc3cc(Cl)ccc3Cl)s2)o1 15.2%
O=C(COC(=O)c1cccc(Br)c1)Nc1cccc2c1C(=O)c1ccccc1C2=O 8.85%
CC(C)Oc1c(Br)cc(Br)cc1/C=N/NC(N)=S 13.3%
CCOC(=O)c1c(-c2ccccc2)oc2cc(Br)c(O)c(C=O)c12 12.2%
CCCCCCCCCCOC(=O)Cn1c(COc2cccc(OC)c2)[n+](C)c2ccccc21 21.6%
COc1ccccc1-c1cc(NC(C)=O)c2ncc(-c3ccc(F)cc3)n2c1 15.2%
CCCOc1ccc(C(=O)C(CCC(CNCC)C(=O)c2ccc(OCCC)cc2)CNCC)cc1 (stereo unspecified) 47%

Source: PubChem BioAssay AID602192 (The Scripps Research Institute Molecular Screening Center, 2012)
